Measurements: the supplement of paper PMC11417369
In all, about 25,000 sequences were measured (“ln(normalized median fluorescence intensity)”: median about 9.3, highest 2% from about 10 on). Shown is part of a subset that was picked to be rich in the highest values.

tested on: PF3D7_0420300 AP2 domain 1 (GST-tagged); experiment: gcPBM binding intensity (ln(normalized median fluorescence intensity)); higher = stronger DNA binding
In short: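 Binding of GST-tagged P. falciparum DNA-binding domains, expressed in E. coli and used at about 25 μg on average, was carried out for 1 h in 1× PBS containing 1% milk, 0.2 mg/ml BSA, 0.5% salmon testes DNA and 0.03% Triton X-100. The target was an Agilent 4 × 180k array of primer-extended double-stranded 36-bp intergenic genomic probes plus negative controls, read with Alexa488 anti-GST antibody at 488 nm. Binding intensity is the highest Masliner-normalised natural-log median intensity across replicate spots of either probe orientation.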

Sequence | gcPBM binding intensity (ln)
CCCATGCATTTTTGCACACACATATATTTATAAATA [CACACA_site6785] | 9.58
TTGGTTATACAACACATGCACACGTAAATAAATATT [CACACA_site3841] | 9.38
TTAATACCCAGACACACACACACAAAATAAAATACA [CACACA_site7968] | 10.1
TTGTATATACTATACACACACATACATACATACATA [CACACA_site814] | 9.85
TTTTTTTTTTTTTTTTTTTTCTTCATTTAATTTATA [GTGCAC_negctrl_site17] | 8.31
AATACATACGGACACACACACACATATATATATATA [CACACA_site5884] | 10.2
TCTCATAGTAGACACACACACACACGCACATATATA [CACACA_site6916] | 10.4
ATAAAATGAACAAACACACACACATATATTTATATA [CACACA_site7181] | 10.1
TATATAAATAGACACACACACACATATAAATAAATA [CACACA_site7855] | 10.2
ATATTATTGTAGAAATGTACATATATATATATATAT [XGTACX_site1882] | 9.31
ATTATAAATAAAATATGTACATATGTATAAATACAT [XGTACX_site4002] | 9.21
TTTTGCGAAAAAAGGTGTACTGTAAATATATTGAGG [XGTACX_site8941] | 9.09
GGAAGGATATAACATACACACACACCCATATATATA [CACACA_site9376] | 10
AAGAAAAAAATTTATACAAGAATTTTTTATTATTAA [TGCATGCA_negctrl_site587] | 8.9
TGAGAGTTCTCATATGCACACAAAAAACTTTCATTT [CACACA_site7898] | 9.28
TTTCTTATTTTTTTCACACACTAAACATTTCAAATG [CACACA_site5259] | 9.35
CTAGCAAATACATACACACACACACCGATACAGATA [CACACA_site5853] | 10.2
CATATAAGACAAAAGGTGCAATTTTAATGCTTTTAT [GTGCAC_site9432] | 9.31
TATATATATATACCAACACACATACAGATATATATA [CACACA_site5060] | 9.7
TATACCTATAAATACACACACATATAAATAAATATA [CACACA_site6153] | 9.99
TACACAAAAATAAACACACACACATATAAATAAATA [CACACA_site6599] | 10.2
GTACATAGGTATAGCACACACAAATGTAGGTATTTT [CACACA_site4049] | 9.65
TCATTTCACAGACACACACACACAATATATTTCCTT [CACACA_site9295] | 10.2

Sequence | gcPBM binding intensity (ln)
TTTTTATTTATTAATACACACACACCCACCCACAAA [CACACA_site7965] | 10.1
AAAAAACAGACATACACACACACACGGATATTTATA [CACACA_site7570] | 10.3
TATATAAATAGACACACACACATATAAATATAAATA [CACACA_site6503] | 10.1
AGAAAAGAGAAATGGGCACACACACCCATATTATAT [CACACA_site8433] | 9.66
TCTAATGATATATACACACACATATAGATTTATATA [CACACA_site7044] | 9.64
ATAATATGAAAACACACACACACACTAGAAAAAAAA [CACACA_site5153] | 10.3
TAAAATATAATAAAATGTACACGCATGCAATAGAAT [XGTACX_site7434] | 9.65
ATTTGGCAGAAACACACACACACACCCACCCACATA [CACACA_site589] | 10.4
TTTCTAATTTATATCACACACATATTTATATAGTAA [CACACA_site6813] | 9.41
AAAACATACATATATACACACATATATATATATATA [CACACA_site1852] | 9.57
AAAAAAAAAAAAAGTACACACTTTTGCGTACAAGTA [CACACA_site5672] | 9.32
AACACGCACAGACACACACACAAAAATGATTAAAAA [CACACA_site7195] | 9.67
ATAAATAAAAACACAAAACAAAACAAAACAAAACAA [CACACA_negctrl_site1257] | 9.41
GAGTAAAAATTAAAATGTACATATTATATATATTTA [XGTACX_site1319] | 9.09
AAAAAAAAAAAAAACACACACATACACCCAAAAATG [CACACA_site4223] | 9.84
AAATTATAAATAATTTGTACATAAAAATTGGTAAAG [XGTACX_site5197] | 9.07
AAAAAAAAAAAAAACACACACACAATAGTATATAAA [CACACA_site957] | 9.94
GAGAAATGGGGACACACACACATATTATAGATATAT [CACACA_site6829] | 10.1
CAAACCCACGGACACACACACACAAAAATGATTAAA [CACACA_site5365] | 9.93
TATTTACACAAAATAAAATATATTATATATATATAT [TGCATGCA_negctrl_site381] | 8.93
TTTATATAATTTTAATGTACATATATATATATAAAT [XGTACX_site4381] | 8.98
AGAGATATAAGAAAAGCACACACACCCAAAAAAAAA [CACACA_site8917] | 9.92
